# This is a sample that favours compounds with a hit; in the whole collection about 5% have one here.
# EBI2 block: EBI2 receptor antagonists, beta-arrestin recruitment, primary screen, cell-based, luminescence, 7a,25-OHC stimulation, uHTS; 7a,25-OHC stimulated; inhibition, % at 5 µM; 360,000 tested, 0.81% active; in the data active = inhibition above about 38%;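 note: enzyme fragment complementation signal reports receptor beta-arrestin coupling in cells; 0% = agonist plus DMSO wells and 100% = wells without agonist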
# SENP8 block-1: human SENP8 protease inhibitors, primary screen, biochemical, fluorescence, Nedd8 protein substrate, uHTS; recombinant SENP8; Sentrin-specific protease 8 (Homo sapiens), Q96LD8; inhibition, % at 20 µM; 360,000 tested, 0.64% active; in the data active = inhibition mostly above about 40%, no sharp cut-off; inactive = mostly below about 27%
# Target sequence (Q96LD8 whole entry, looked up): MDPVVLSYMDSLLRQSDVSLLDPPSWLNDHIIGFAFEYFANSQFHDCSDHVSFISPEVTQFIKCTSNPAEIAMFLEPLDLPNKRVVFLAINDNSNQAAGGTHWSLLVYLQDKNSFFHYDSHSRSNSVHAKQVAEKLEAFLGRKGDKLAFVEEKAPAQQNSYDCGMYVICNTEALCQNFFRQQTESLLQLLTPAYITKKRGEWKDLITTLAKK
# AHR act: AHR activators, primary screen, cell-based, luminescence, luciferase reporter, human; 320,000 tested, 2.5% active; activation, % at 5 µM; AID 2796, 2010; AHR-responsive luciferase reporter cells; in the data active = activation above about 47%;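 note: 0% = vehicle wells and 100% = reference agonist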
# SENP8 block-2: SENP8 protease inhibitors, primary screen, biochemical, luminescence; Sentrin-specific protease 8 (Homo sapiens), Q96LD8; purified SENP8, Z-RLRGG-aminoluciferin cleavage; inhibition, % at 10 µM; 330,000 tested, 1.2% active; AID 2540, 2010; in the data active = inhibition above about 50%
# SENP6 block: SENP6 protease inhibitors, primary screen, biochemical, luminescence, uHTS | AID 2599, 2010 | Recombinant SENP6 catalytic domain, aminoluciferin luminescence | inhibition, % at 10 µM | 330,000 tested, 1.8% active;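 active = inhibition above about 50% at the single tested dose, limit read from the data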;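 note: plate controls were DMSO wells with enzyme for no effect and DMSO wells lacking enzyme for full effect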
# SENP7 block: SENP7 protease inhibitors, primary screen, biochemical, luminescence, uHTS; Sentrin-specific protease 7 (Homo sapiens), Q9BQF6; recombinant SENP7, Z-RLRGG-aminoluciferin luminescence, 40 min; 330,000 tested, 1.5% active; AID 434973, 2010; inhibition, % at 5 µM;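 active = inhibition above about 50% at the single test dose, limit read from the data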;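 note: plate controls were DMSO with enzyme for no effect and no enzyme buffer wells for full effect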
# SENP8 conf: SENP8 protease inhibitors, retest, confirmation, biochemical, luminescence, single concentration | shares compounds with SENP7 block | Recombinant SENP8, Z-RLRGG-aminoluciferin luminescence, 60 min | inhibition, % at 12.5 µM | 6,200 tested, 40% active | AID 488912, 2010;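 active = mean inhibition across replicates above about 50%, limit read from the data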
# SENP6 confirm: SENP6 protease inhibitors, confirmation, biochemical, luminescence, single concentration; recombinant SENP6, Z-RLRGG-aminoluciferin luminescence; shares compounds with SENP7 block; inhibition, % at 12.5 µM; 6,200 tested, 58% active
# SENP7 conf: SENP7 protease inhibitors, retest, confirmation, biochemical, luminescence, single concentration; inhibition, % at 12.5 µM; 6,200 tested, 69% active; AID 488917, 2010; recombinant SENP7, Z-RLRGG-aminoluciferin luminescence, 40 min; shares compounds with SENP7 block
# Casp3 select: caspase-3 protease inhibitors, confirmation, selectivity assay for SENP inhibitor project, biochemical, single concentration. shares compounds with SENP7 block. purified caspase-3, Z-DEVD-aminoluciferin luminescence, 60 min. inhibition, % at 12.5 µM. 6,200 tested, 60% active. AID 488918, 2010;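 active = mean inhibition above about 50%, limit read from the data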;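 note: plate controls were enzyme with DMSO for no effect and wells without caspase-3 for full effect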
# Target sequence (P42574 28-227 limits assumed): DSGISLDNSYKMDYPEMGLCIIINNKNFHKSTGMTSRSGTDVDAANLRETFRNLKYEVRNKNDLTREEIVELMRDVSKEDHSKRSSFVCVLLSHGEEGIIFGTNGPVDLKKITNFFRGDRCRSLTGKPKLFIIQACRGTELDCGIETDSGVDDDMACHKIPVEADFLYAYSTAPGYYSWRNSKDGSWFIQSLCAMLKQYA
# SENP luc ctr: luminescence interference (SENP counter-screen) | AID 488919 | inhibition, % at 12.5 µM | shares compounds with SENP7 block | Pre-incubated SENP8/Z-RLRGG-aminoluciferin, luciferase luminescence interference | 6,200 tested, 39% active;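 active = mean inhibition above about 50% when retested at one dose, limit read from the data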;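 note: plate controls were DMSO wells with completed reaction for no effect and substrate without enzyme for full effect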
# The depositor's hits bear a star; . = no result shown.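 Rule for the calls, unless noted: active = mean inhibition above about 50% in the one-dose retest (limit read from the data); inactive = the rest.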
SMILES,EBI2 block,SENP8 block-1,AHR act,SENP8 block-2,SENP6 block,SENP7 block,SENP8 conf,SENP6 confirm,SENP7 conf,Casp3 select,SENP luc ctr
Cc1ccc2nc(-c3ccccn3)oc2c1,-17,-417,61*,63*,83*,81*,9,71*,95*,89*,44
COC(=O)NNC(=O)COc1ccc(Cl)cc1,-1,8,0,1,-14,8,.,.,.,.,.
Cc1ccc(S(=O)(=O)n2nccc2-c2c(-c3ccccc3)noc2C)cc1,5,8,2,-13,-10,-9,.,.,.,.,.
O=C(Nc1ccc2c(c1)C(=O)NC2=O)c1ccccc1,2,-454,37,8,2,5,.,.,.,.,.
O=C(Oc1ccc2ccc(O)cc2c1)c1ccccc1Cl,-1,12,.,74*,89*,70*,-20,76*,91*,34,67*
COc1ccc(/C=N/OC(=O)Nc2ccccc2OC)cc1,0,18,5,72*,43,81*,20,87*,22,83*,33
COc1ccccc1CCNC(=O)c1cc(-c2ccccn2)nc2ccc(Br)cc12,.,.,4,-7,-3,4,.,.,.,.,.
O=C(Nc1ccc(Br)cc1)c1ccc2c(c1)OCO2,6,-1,0,6,34,52*,12,19,70*,47,2
CCNc1nc(NCC)n2c(SCC(=O)N(CC)C3CCCCC3)nnc2n1,1,14,2,-11,-5,-2,.,.,.,.,.
Cc1cccc(/C(N)=N/OC(=O)CCCc2ccccc2)c1,-4,8,4,40,60*,0,50,52*,85*,68*,21
C/C(=N/OC(=O)c1c(F)cccc1F)c1nccs1,-13,17,1,46,83*,80*,74*,75*,97*,65*,82*
O=C(OCc1nnc(-c2ccccc2)o1)c1cccc(-n2cnnn2)c1,-13,-24,1,-7,-2,-9,.,.,.,.,.
COc1ccc2nc(N3CCC(C)CC3)c(C#N)cc2c1,11,-326,18,11,72*,-5,6,6,9,4,5
COc1cccc(NC(=O)c2nnn(CCc3ccccc3)c2N)c1,4,2,3,64*,72*,76*,76*,75*,93*,75*,62*
CCNC(=S)NN=C1c2ccccc2-c2ccccc21,19,10,45,-1,-4,12,.,.,.,.,.
Cc1csc2c(=O)sc(NC(=O)c3ccc(F)cc3Cl)nc12,-7,-31,4,-15,-26,3,.,.,.,.,.
CCCCn1c(N)c(N(CCOC)C(=O)c2c(C)noc2C)c(=O)[nH]c1=O,-10,17,0,-3,6,1,.,.,.,.,.
O=C(O)c1cc(N/N=C/C(Cl)=C/c2ccccc2)ccc1Cl,-1,-36,-4,96*,88*,89*,98*,99*,101*,38,97*
CC(NC(=O)/C(=C\c1ccco1)NC(=O)c1ccccc1Br)C(=O)O (stereo unspecified),2,12,0,1,-1,-5,.,.,.,.,.
N/C(=N\OC(=O)CCCOc1ccc(Cl)cc1Cl)c1ccccn1,0,23,-1,-13,-17,-6,.,.,.,.,.
COCCCN1C(=O)C(CC(=O)NCc2cccc3ccccc23)CC(C(=O)N(C)C)=C1C (stereo unspecified),-9,20,.,.,.,.,.,.,.,.,.
Cc1ccc(/C=C/c2nnc(-c3cccs3)o2)cc1,17,-304,35,86*,91*,0,-5,43,67*,43,23
O=C(Nc1ccccc1)c1ccc2ccccc2n1,5,5,43,65*,73*,73*,37,70*,89*,65*,24
Cc1cccc(NC(=O)COC(=O)CN2CCCCCC2=O)c1C,-12,-237,1,-6,13,1,.,.,.,.,.
CCOC(=O)N1CCN(C(=O)c2ccc3nc4ccc(Cl)cc4c(=O)n3c2)CC1,1,-330,5,-7,-4,-9,.,.,.,.,.
SMILES,EBI2 block,SENP8 block-1,AHR act,SENP8 block-2,SENP6 block,SENP7 block,SENP8 conf,SENP6 confirm,SENP7 conf,Casp3 select,SENP luc ctr
c1ccc(-c2cc3ccccc3cn2)cc1,0,-29,37,82*,84*,91*,65*,85*,96*,77*,39
Cc1ccnc(NC(=O)c2oc3ccccc3c2C)c1,11,9,44,72*,81*,85*,52*,85*,81*,58*,44
N#Cc1c(/N=C/c2cccnc2)sc2c1CCCC2,3,32,4,35,55*,-10,57*,56*,67*,28,56*
C/C(=N/NC(=O)c1cc2ccccc2cc1O)C1C(=O)c2ccccc2C1=O,12,27,22,96*,94*,63*,95*,99*,97*,81*,46
Cc1sc(NC(=O)c2ccc(Br)s2)c(C(N)=O)c1C,-12,-54,59*,26,76*,51*,25,20,45,22,11
CC(=O)Nc1cc(-c2ccc(N)cc2)cn2c(-c3cccc(C(F)(F)F)c3)cnc12,9,-379,.,.,.,.,.,.,.,.,.
CS(=O)(=O)c1ccc(Cl)c(NC(=O)COC(=O)COc2ccc3c(c2)CCC3)c1,-10,12,4,-3,-9,-8,.,.,.,.,.

# Assay outcomes (PubChem BioAssay)
